Reference: publication PMC5540273 (PLoS ONE, 2017)

Assays:
Details in all cases: concentration: 1 μM, replicates: in singlicate; n = 1
BMPR1A = test system: BMPR1A
BMPR1B = test system: BMPR1B
BMPR2 = test system: BMPR2
BMX = test system: BMX
BRAF = test system: BRAF
BRK = test system: T1, BRK
T1 construct: gene PTK6

BRSK1 = test system: BRSK1
BRSK2 = test system: BRSK2
BTK = test system: BTK
BUB1 = test system: BUB1
CAMK1B = test system: CAMK1B
CAMK1D = test system: CAMK1D
CAMK1G = test system: CAMK1G
CAMK1 = test system: CAMK1
CAMK2A = test system: CAMK2A
CAMK2B = test system: CAMK2B
CAMK2D = test system: CAMK2D
CAMK2G = test system: CAMK2G
CAMK4 = test system: CAMK4
CAMKK1 = test system: CAMKK1
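Further: KINOMEscan kinase panel screen.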

| SMILES | %Inh (BMPR1A) [%] | %Inh (BMPR1B) [%] | %Inh (BMPR2) [%] | %Inh (BMX) [%] | %Inh (BRAF) [%] | %Inh (BRK) [%] | %Inh (BRSK1) [%] | %Inh (BRSK2) [%] | %Inh (BTK) [%] | %Inh (BUB1) [%] | %Inh (CAMK1B) [%] | %Inh (CAMK1D) [%] | %Inh (CAMK1G) [%] | %Inh (CAMK1) [%] | %Inh (CAMK2A) [%] | %Inh (CAMK2B) [%] | %Inh (CAMK2D) [%] | %Inh (CAMK2G) [%] | %Inh (CAMK4) [%] | %Inh (CAMKK1) [%] |
| --- | --- | --- | --- | --- | --- | --- | --- | --- | --- | --- | --- | --- | --- | --- | --- | --- | --- | --- | --- | --- |
| Clc1cc(Cl)cc(Nc2ccnc(Nc3cc(Cl)cc(Cl)c3)n2)c1 [GSK175726] | 0 | 0 | 5 | 26 | 0 | 21 | 0 | 0 | 0 | 10 | 3 | 10 | 0 | 7 | 4 | 0 | 0 | 8 | 0 | 10 |
| Cc1c(O)cccc1Nc1ccnc2ccc(C(F)(F)F)cc12.Cl [GW466413] | 0 | 44 | 0 | 0 | 69 | 86 | 0 | 0 | 0 | 29 | 2 | 7 | 0 | 1 | 0 | 0 | 0 | 0 | 0 | 12 |
| CN1C(=O)C(Nc2ccc(Cl)c(C(=O)O)c2)=C(c2ccc(Cl)cc2)C1=O [SB-404290] | 4 | 0 | 25 | 0 | 0 | 0 | 0 | 0 | 0 | 0 | 0 | 17 | 100 | 22 | 17 | 0 | 0 | 18 | 0 | 0 |
| Cc1nnc(-c2ccc3occ(-c4ccc(S(C)=O)cc4)c3c2)[nH]1 (stereo not shown) | 11 | 37 | 26 | 0 | 2 | 0 | 38 | 0 | 0 | 26 | 1 | 15 | 23 | 9 | 4 | 12 | 10 | 12 | 0 | 14 |
| Cc1cccc(-c2nc(-c3ccc(S(C)(=O)=O)cc3)sc2-c2ccnc(NCCc3ccccc3)c2)c1 | 27 | 6 | 1 | 0 | 95.8 | 0 | 3 | 0 | 0 | 24 | 0 | 0 | 16 | 31 | 0 | 0 | 7 | 9 | 0 | 13 |
| COc1cccc(-c2cc(-c3c[nH]nc3-c3ccccn3)ccn2)c1 [GW680338] | 0 | 0 | 10 | 12 | 12 | 4 | 3 | 0 | 0 | 27 | 22 | 14 | 0 | 0 | 0 | 0 | 16 | 15 | 0 | 0 |
| COc1cccc(NC(=O)NC2CCN(c3ccnc(Nc4ccc(F)cc4)n3)C2)c1 (stereo not shown) [GSK1379721] | 0 | 0 | 7 | 0 | 0 | 0 | 0 | 0 | 0 | 10 | 27 | 12 | 0 | 10 | 0 | 0 | 6 | 22 | 0 | 18 |
| CC1=C(C(=O)Nc2cc3cn[nH]c3cc2F)C(c2ccc(C(F)(F)F)cc2)CC(=O)N1 (stereo not shown) [GSK429286] | 0 | 0 | 6 | 4 | 7 | 20 | 5 | 0 | 0 | 18 | 8 | 7 | 0 | 0 | 0 | 0 | 0 | 24 | 0 | 17 |
| Cc1ccc(NC(=O)Nc2cccc(Cl)c2)cc1-c1ccc(C(=O)Nc2ccncc2)cc1 [GSK1398468] | 0 | 0 | 0 | 0 | 67 | 13 | 100 | 9 | 0 | 53 | 28 | 13 | 0 | 7 | 0 | 0 | 7 | 27 | 0 | 0 |
| COC(=O)c1c(-c2ccccc2)c2cc(C(=O)O)ccc2c(=O)n1Cc1ccccc1 | 0 | 3 | 0 | 17 | 90 | 0 | 0 | 0 | 0 | 0 | 0 | 1 | 6 | 1 | 0 | 0 | 5 | 0 | 18 | 0 |
| Cn1ccc2ncnc(Oc3ccc(NC(=O)Nc4ccccc4)cc3)c21 | 0 | 0 | 0 | 42 | 0 | 6 | 0 | 17 | 0 | 0 | 4 | 5 | 22 | 0 | 0 | 0 | 13 | 3 | 0 | 0 |
